Data on 45 compounds can be found in PubChem BioAssay AID1490 (National Center for Advancing Translational Sciences (NCATS), 2009).

The whole screen tested about 310,000 compounds, of which about 11,000 (3.5%) were called active. Another 4% or so got no clear call; they are omitted. The full list was thinned out, with actives kept by preference. Where a structure was tested more than once in an assay, its records may differ in their call. Unmarked numbers belong to inactive results. The call rests on the fitted dose curve; in most records, active means well fitted inhibition curve with a large enough effect; inconclusive means small, poorly fitted or top-dose-only effect, or another doubt; inactive means no such curve, though single readings can be large or run the other way.
Potency means the concentration at half of the fitted maximal effect.

In this assay the target is 4'-phosphopantetheinyl transferase ffp (Bacillus subtilis) (UniProt Q9F4F7). The experiment in a line: qHTS Assay for Inhibitors of Bacillus subtilis Sfp phosphopantetheinyl transferase (PPTase).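 Further: the enzyme is Sfp with the accession as filed and its product quenches rhodamine fluorescence.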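 On largest response in the series, negative = inhibition: 0% = enzyme reaction without inhibitor and -100% = no enzyme wells.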 Particulars: Biochemical Sfp PPTase activity. A digest of the protocol:
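With Hepes-Na pH 7.6 buffer containing 10 mM MgCl2, Sfp (15 nM) modified BHQ-2-YbbR (12.5 uM) using rhodamine-CoA (5 uM). Two reads 30 minutes apart at 525/598 nm yielded each well's rate.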
(In general: qHTS replaces the single test concentration by a dilution series.)
On to `COc1ccc(CCN2C(=O)C3CC=C(C)CC3C2=O)cc1OC` (stereo unspecified), for which the largest response in the series, negative = inhibition was 7.59%. Take `COc1ccc(C(=O)CCC(=O)Nc2ccc(Cl)cc2)cc1`: the largest response in the series, negative = inhibition is 9.46%. `N=C(N)SCc1cccc2ccccc12`: the largest response in the series, negative = inhibition is -0.359%. On to `C=CCNc1nnc(C)c2ccccc12`, for which the largest response in the series, negative = inhibition is 4.78%. On to `CCN1C(=O)/C(=C2/Sc3ccccc3N2CCCS(=O)(=O)O)SC1=S`, for which the Potency is 79.4 µM (active) and the largest response in the series, negative = inhibition was 8.36%. Turning to `Cn1c(CC(=O)Nc2ccccc2)nnc1SCC(=O)c1ccccc1`, the Potency is 35.5 µM (active). As to `COc1cccc(/C=C2\C=C(c3ccc(C)cc3)OC2=O)c1OC(C)=O`, the largest response in the series, negative = inhibition was -6.33%.

As for `Cc1cccc(NC(=O)N2CCCCCC2)c1C`, the largest response in the series, negative = inhibition was 3.74%.

Turning to `Cc1cc(C)n(-c2ccc(NC(=O)C3CCCCN3C(=O)c3cccs3)cc2)n1` (stereo unspecified), the largest response in the series, negative = inhibition was 4.09%. Still for that read-out and setting: the result for `Cc1cc(C(F)(F)F)nn1-c1nc(-c2ccco2)cc(C(F)(F)F)n1` reads 11.9%.

`O=C(NCc1ccco1)C(c1ccncc1)N(C(=O)Cn1nnc2ccccc21)c1ccccc1` (stereo unspecified): the largest response in the series, negative = inhibition was 18%. Take `CCOc1ccc(N2C(=O)CN(c3cccc4ccccc34)C2=S)cc1`: the largest response in the series, negative = inhibition is 11.1%. As to `COc1ccc(/C=N/NC(=O)c2cccc(C(F)(F)F)c2)cc1`, the largest response in the series, negative = inhibition was -22%.

Take `O=C1OC(/C=C/c2ccccc2)=NC/1=C/c1ccco1`: the largest response in the series, negative = inhibition was 12.2%. As to `CCOc1cc(N2CCOCC2)c(OCC)cc1NC(=O)COc1cccc2cccnc12`, the largest response in the series, negative = inhibition is 1.6%. In the case of `Cc1cccc(Oc2c([N+](=O)[O-])c(=O)n(C)c3ccccc23)c1`, the Potency is 6.31 µM (active).

In the case of `Cc1ccc(-c2nn(-c3cccc(F)c3)cc2CNCCc2ccncc2)o1`, the largest response in the series, negative = inhibition was -5%.

Consider `COc1cc(CNCc2ccc(OC)c3ccccc23)cc(OC)c1OC`, for which the largest response in the series, negative = inhibition was -22.2%. Turning to `COc1cccc(OC)c1C(=O)NC(=S)NCc1ccco1`, the largest response in the series, negative = inhibition was -3.61%. As for `COc1ccc(C(=O)NNC(=O)c2cnccn2)cc1[N+](=O)[O-]`, the Potency is 44.7 µM (active). For the compound `CC(C)CCN1NC2(CCC(C)CC2)NC1=S` (stereo unspecified), the Potency was 79.4 µM (active). `CCOC(=O)c1c(NC(=O)C2(C)Cc3ccccc3C(=O)O2)sc2c1CCCC2` (stereo unspecified): the Potency is 35.5 µM (active). As to `CN(c1ccccc1)c1ccc(/C=c2\s/c(=C(/C#N)C(=O)C(C)(C)C)n(Cc3ccco3)c2=O)cc1`, the largest response in the series, negative = inhibition was -21.7%. Same read-out and setting: the result for `COC(=O)c1c(C)[nH]c(C)c1-c1ccc([N+](=O)[O-])cc1` reads 9.93%. Consider `COc1ccc(Cl)cc1NC(=O)CCN1CCOCC1`, for which the largest response in the series, negative = inhibition was 13.9%. For the compound `C#CCOc1ccc(/C=C2/C(=O)NN(c3ccccc3)C2=O)cc1OC`, the largest response in the series, negative = inhibition was 8.7%.

Regarding `N=c1c2c3c(sc2ncn1N)CCCC3`, the largest response in the series, negative = inhibition is 13.2%.

For the compound `C=CCSC1=C(C#N)C(c2cc(Br)c(O)c(OC)c2)CC(=O)N1` (stereo unspecified), the Potency was 25.1 µM (active).

As to `O=C(Nc1ccccc1)c1ccco1`, the largest response in the series, negative = inhibition is 19.8%. In the case of `CCOc1ccccc1NC(=S)NC(=O)CCc1ccccc1`, the largest response in the series, negative = inhibition was -1.83%. In the case of `COc1ccc(N2CCC(N3CCN(C)C(CCO)C3)CC2)cc1` (stereo unspecified), the largest response in the series, negative = inhibition is -5.05%. As to `Cc1n[nH]c(=O)c2c1nnn2Cc1ccc(F)cc1`, the largest response in the series, negative = inhibition is 6.71%. Turning to `Cc1ccc(C)c(N2CCN(C(=O)CCCn3c(=O)c4cccn4c4cccnc43)CC2)c1`, the largest response in the series, negative = inhibition was 14.7%. As to `c1ccc2cc3c(NCCN4CCOCC4)ccnc3cc2c1`, the largest response in the series, negative = inhibition was -20.1%.

With `C/C(=N\NC(N)=S)c1ccncc1`, the Potency was 79.4 µM (active).

Turning to `O=S(=O)(NC1CC2CCC1C2)c1ccc(Cl)cc1` (stereo unspecified), the largest response in the series, negative = inhibition was 6.14%.

Turning to `O=C(NCc1cc(F)cc(C(F)(F)F)c1)C1CCC(=O)N(C2CCCC2)C1` (stereo unspecified), the largest response in the series, negative = inhibition is 6.77%. Take `O=C(NCc1ccc2c(c1)OCO2)C(=O)NCC1OCCN1S(=O)(=O)c1ccc(F)cc1` (stereo unspecified): the largest response in the series, negative = inhibition was 4.15%.

With `Cc1cccc(C(=O)NNC(=O)c2cccc([N+](=O)[O-])c2)c1`, the largest response in the series, negative = inhibition is 12.7%.

As for `CCc1ccc(-c2nn(-c3ccccc3)cc2CSC(=N)N)cc1`, the Potency was 39.8 µM (active).

As for `Cc1ccc(NC(=O)C2CCCN2S(=O)(=O)c2cccc3cccnc23)c(C)c1` (stereo unspecified), the largest response in the series, negative = inhibition is 10.9%. Same read-out and setting: under `COc1ccccc1N1CCN(S(=O)(=O)CCNC(=O)c2ccc(OC(C)C)cc2)CC1` stands 3.56%; under `COC(=O)c1ccc(CSc2ccccc2C)o1`, 17.7%. For `Cc1c(Cl)c([N+](=O)[O-])nn1CC(=O)NCCCN1CCOCC1`, the largest response in the series, negative = inhibition was 1.31%. With `Cc1oc2c(F)c(F)c(F)c(F)c2c1S(=O)(=O)Nc1cccc(C(F)(F)F)c1`, the largest response in the series, negative = inhibition was 11.3%.
